The results in this text go back to PubChem BioAssay (NCATS).

Records with an inconclusive call do not appear. Activity calls are given as the source filed them. Unless noted, calls come from the whole dose curve; as a rule, active = well fitted curve in the direction sought with a large enough effect; inconclusive = small, poorly fitted or top-dose-only effect, or another doubt; inactive = no such curve, though single readings can be large; an effect the other way counts as inactive or inconclusive.

The target in assay [1] is Alpha-galactosidase (Coffea arabica) (UniProt Q42656). In words: Counterscreen for Glucocerebrosidase Inhibitors: qHTS Assay for Coffee Bean alpha-Galactosidase at pH 4.5 (AID 957). Note: series mostly up to about 77 µM. An outline of the steps:
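Fluorogenic qHTS at pH 4.5 (citrate buffer with Tween-20): 2 nM enzyme, 80 uM 4-MU-alpha-galactoside substrate, compound titrated 0.7 nM to 77 uM, 20 min room temperature. Glycine/NaOH stop; 4-MU read Ex 365/Em 440; Hill-equation AC50 against no-enzyme and enzyme controls.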
For orientation: The purpose of a counterscreen is to sort out artefacts and off-target activity.

For assay [2] the target is unchanged. The assay is described as follows: Counterscreen for Glucocerebrosidase Inhibitors: qHTS Assay for Coffee Bean alpha-Galactosidase at pH 5.9 (AID 998). The gist of the method:
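Enzyme 2 nM + cpd (0.7 nM–77 uM titration) + 4-MU-alpha-Gal 80 uM, pH 5.9 citrate/Tween-20, RT 20 min, NaOH/glycine stop pH 10, fluor 365/440. Normalized to no-enzyme and full-activity controls; Hill-fit AC50.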

The nature of assay [3]: Validation screen for inhibitors of Lassa infection (AID 463096; calls by dose curve).
Assay [4] is described as follows: Inducers of the Endoplasmic Reticulum Stress Response (ERSR) in human glioma: Validation (AID 504836). An outline of the steps:
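Stably transfected U87-MG glioma cells carrying a GRP78-based luciferase sensor; 16 h compound incubation. Luminescence end-point read 10 min after Bright-Glo addition at room temperature.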

Assay [5] in a line: qHTS for Inhibitors of the Functional Ribonucleoprotein Complex (vRNP) of Lassa (LASV) Arenavirus: LASV Primary Screen - GLuc reporter signal (AID 1347082; calls by dose curve; tested in HEK293 reporter line; note: series mostly up to about 57 µM; nearly all actives have a fitted effect of over 60% in size). (qHTS replaces the single test concentration by a dilution series.)
Assay [6] can be described thus: qHTS for Inhibitors of the Functional Ribonucleoprotein Complex (vRNP) of Lassa (LASV) Arenavirus: Viability assay - alamar blue signal for LASV Primary Screen (AID 1347083; calls by dose curve; tested in HEK293 reporter line; note: series mostly up to about 57 µM; nearly all actives have a fitted effect of over 80% in size).
A short description of assay [7]: qHTS for Inhibitors of the Functional Ribonucleoprotein Complex (vRNP) of Lymphocytic Choriomeningitis Arenaviruses (LCMV): Viability assay - alamar blue signal for LCMV Primary Screen (AID 1347085; calls by dose curve; tested in HEK293 reporter line; note: series mostly up to about 57 µM; nearly all actives have a fitted effect of over 80% in size).
The target in assay [8] is Nucleoprotein (Lymphocytic choriomeningitis virus (strain Armstrong)) (UniProt P09992). The assay is described as follows: qHTS for Inhibitors of the Functional Ribonucleoprotein Complex (vRNP) of Lymphocytic Choriomeningitis Arenaviruses (LCMV): LCMV Primary Screen - GLuc reporter signal (AID 1347086; calls by dose curve; note: series mostly up to about 57 µM; nearly all actives have a fitted effect of over 70% in size).
Nucleoprotein (Lymphocytic choriomeningitis virus (strain Armstrong)), sequence (P09992 whole entry, looked up): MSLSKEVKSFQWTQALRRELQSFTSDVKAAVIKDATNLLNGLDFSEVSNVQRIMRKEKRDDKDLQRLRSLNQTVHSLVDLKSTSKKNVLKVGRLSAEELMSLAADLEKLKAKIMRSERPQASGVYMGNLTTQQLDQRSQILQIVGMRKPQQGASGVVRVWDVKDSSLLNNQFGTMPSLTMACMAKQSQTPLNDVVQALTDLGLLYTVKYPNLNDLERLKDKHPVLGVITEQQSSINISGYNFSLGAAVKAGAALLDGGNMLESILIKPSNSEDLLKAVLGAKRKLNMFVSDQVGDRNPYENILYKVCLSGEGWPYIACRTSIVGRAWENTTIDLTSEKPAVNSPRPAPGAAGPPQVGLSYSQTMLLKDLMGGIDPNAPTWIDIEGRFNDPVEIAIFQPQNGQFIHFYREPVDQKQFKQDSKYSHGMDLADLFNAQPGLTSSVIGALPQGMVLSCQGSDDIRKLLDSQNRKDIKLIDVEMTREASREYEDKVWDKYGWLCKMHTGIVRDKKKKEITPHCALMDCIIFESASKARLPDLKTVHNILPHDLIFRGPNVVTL
In assay [9] the target is Ubiquitin carboxyl-terminal hydrolase 2 (Homo sapiens) (UniProt O75604). In words: qHTS Validation Assay for Inhibitors of Ubiquitin-specific Protease USP2a Using CHOP2 as the Reporter (AID 463106). Note: potency is the fitted concentration of half-maximal effect. An outline of the steps:
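Fluorescence read-out at Ex 485nm/Em 531nm after 60min RT, following addition of 25nM Ub-CHOP2 plus 25nM reporter substrate to USP2 core (10nM) pretreated 30min with compound. Data normalized to NEM full inhibition; concentration-response curves fitted.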

Assay [10] has as its target DNA polymerase III PolC-type (Bacillus subtilis (strain 168)) (UniProt P13267). The assay is described as follows: qHTS Validation Assay for the Inhibitors of DNA Replication in Gram-Positive Bacteria (AID 485295). Note: potency is the fitted concentration of half-maximal effect. An outline of the steps: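 PicoGreen fluorescence (ex 480–485/em 535–540 nm) reports dsDNA synthesized on ssM13Gori template with dNTPs/NTPs. Enzyme: holoenzyme rebuilt from purified PolC, beta subunit, SSB and primase. Compound preincubated before substrate addition; RT throughout.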

Assay [11] addresses Ubiquitin carboxyl-terminal hydrolase 1 (Homo sapiens) (UniProt O94782). The assay is described as follows: Inhibitors of USP1/UAF1: Pilot qHTS (AID 504865). Note: potency is the fitted concentration of half-maximal effect; nearly all actives have a fitted effect of over 35% in size. The gist of the method: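 1nM USP1/UAF1 + cpd, 15 min RT; start w/ Ub-Rho 150nM final; kinetic FL 480/540 nm, 6 reads q60 s. Buffer 50mM HEPES pH 7.8, 0.5mM EDTA, 1mM TCEP, 0.01% Tween-20, 0.1 mg/ml BSA.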
Assay [12] is described as follows: HTS Assay for Allosteric Antagonists of the Human D2 Dopamine Receptor: Hit Validation in HTRF (AID 624455).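 Note: stable D1 dopamine receptor cell line scored for blocking the D1 response.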 The gist of the method: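 Inhibition of the D1-mediated response was measured by HTRF. Cells used were a line stably expressing the D1 dopamine receptor.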
For orientation: Time-resolved FRET reads energy transfer from a long-lived donor to a nearby acceptor.

For assay [13], the target named is Arylsulfatase A (Homo sapiens) (UniProt P15289). The assay is described as follows: qHTS screen for enhancers of Arylsulfatase A (ASA1): LOPAC Validation Assay (AID 720538). Note: potency is the fitted concentration of half-maximal effect. An outline of the steps:
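Read-out: fluorescence at Ex=525/Em=598 nm after 1N NaOH final stop. Patient fibroblasts carrying ASA-I179S had 48h compound exposure, then 14h room-temperature pNCS hydrolysis (0.5mM final) in lysis buffer. Signal increase = enhanced activity.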

For assay [14], the target named is M-phase phosphoprotein 8 (Homo sapiens) (UniProt Q99549). In words: qHTS Validation Assay for Inhibitors for MPP8 Chromodomain Interactions with Methylated Histone Tails (AID 488949).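 Note: AlphaScreen signal from MPP8 chromodomain bound to biotinylated H3K9me3 peptide; top concentration of the series differs between compounds; nearly all actives have a fitted effect of over 55% in size.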 The gist of the method: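 AlphaScreen read-out: streptavidin donor and nickel chelate acceptor beads (final 10 ug/mL), 30 min in the dark at RT. Complex of 50 nM MPP8 and 50 nM b-H3(1-18)K9me3 peptide had been exposed to compounds for 30 min beforehand.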

Alpha-galactosidase (Coffea arabica), sequence (Q42656 whole entry, looked up): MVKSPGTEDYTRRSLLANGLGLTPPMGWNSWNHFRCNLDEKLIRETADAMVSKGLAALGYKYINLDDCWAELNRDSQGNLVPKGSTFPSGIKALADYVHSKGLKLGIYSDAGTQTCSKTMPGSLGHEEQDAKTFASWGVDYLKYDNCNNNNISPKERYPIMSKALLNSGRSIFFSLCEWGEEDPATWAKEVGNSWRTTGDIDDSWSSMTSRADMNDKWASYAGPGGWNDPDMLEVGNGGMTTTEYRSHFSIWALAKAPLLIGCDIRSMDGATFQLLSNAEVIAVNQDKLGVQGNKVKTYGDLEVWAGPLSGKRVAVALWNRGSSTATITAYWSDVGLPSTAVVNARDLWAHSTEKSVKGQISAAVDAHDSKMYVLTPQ
Arylsulfatase A (Homo sapiens), sequence (P15289 whole entry, looked up): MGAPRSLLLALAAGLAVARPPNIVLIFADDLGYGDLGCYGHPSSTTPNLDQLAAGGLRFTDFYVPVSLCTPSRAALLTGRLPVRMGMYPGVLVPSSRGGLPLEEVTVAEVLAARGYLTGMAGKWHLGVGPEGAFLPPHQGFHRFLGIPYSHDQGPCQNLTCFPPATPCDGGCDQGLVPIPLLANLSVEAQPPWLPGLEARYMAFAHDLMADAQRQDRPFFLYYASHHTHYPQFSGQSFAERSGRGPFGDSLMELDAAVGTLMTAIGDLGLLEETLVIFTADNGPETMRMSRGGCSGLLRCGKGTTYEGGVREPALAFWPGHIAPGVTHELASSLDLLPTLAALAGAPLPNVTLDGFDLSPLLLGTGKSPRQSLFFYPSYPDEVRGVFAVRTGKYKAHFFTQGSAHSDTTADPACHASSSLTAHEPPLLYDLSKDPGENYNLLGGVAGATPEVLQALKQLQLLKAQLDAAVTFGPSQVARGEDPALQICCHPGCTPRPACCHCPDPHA
Ubiquitin carboxyl-terminal hydrolase 1 (Homo sapiens), sequence (O94782 whole entry, looked up): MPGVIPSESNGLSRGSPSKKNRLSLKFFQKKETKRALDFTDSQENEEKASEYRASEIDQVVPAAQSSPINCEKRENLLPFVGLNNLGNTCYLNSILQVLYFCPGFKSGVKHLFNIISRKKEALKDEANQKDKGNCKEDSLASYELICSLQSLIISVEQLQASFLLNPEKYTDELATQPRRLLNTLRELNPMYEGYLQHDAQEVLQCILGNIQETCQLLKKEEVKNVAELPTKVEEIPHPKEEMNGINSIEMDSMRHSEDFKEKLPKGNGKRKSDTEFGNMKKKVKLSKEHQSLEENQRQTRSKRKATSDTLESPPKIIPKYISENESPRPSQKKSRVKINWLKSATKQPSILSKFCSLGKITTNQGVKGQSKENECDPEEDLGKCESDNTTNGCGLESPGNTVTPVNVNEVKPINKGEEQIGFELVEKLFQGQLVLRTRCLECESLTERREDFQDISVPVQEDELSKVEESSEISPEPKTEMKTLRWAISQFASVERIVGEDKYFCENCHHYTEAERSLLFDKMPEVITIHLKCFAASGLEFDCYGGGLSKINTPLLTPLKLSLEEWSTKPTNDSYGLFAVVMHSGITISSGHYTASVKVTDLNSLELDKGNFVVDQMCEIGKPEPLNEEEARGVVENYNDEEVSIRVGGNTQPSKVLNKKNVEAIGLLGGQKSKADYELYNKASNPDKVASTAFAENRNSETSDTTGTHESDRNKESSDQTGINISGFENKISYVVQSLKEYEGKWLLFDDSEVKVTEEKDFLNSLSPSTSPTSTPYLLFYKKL
DNA polymerase III PolC-type (Bacillus subtilis (strain 168)), sequence (P13267 whole entry, looked up): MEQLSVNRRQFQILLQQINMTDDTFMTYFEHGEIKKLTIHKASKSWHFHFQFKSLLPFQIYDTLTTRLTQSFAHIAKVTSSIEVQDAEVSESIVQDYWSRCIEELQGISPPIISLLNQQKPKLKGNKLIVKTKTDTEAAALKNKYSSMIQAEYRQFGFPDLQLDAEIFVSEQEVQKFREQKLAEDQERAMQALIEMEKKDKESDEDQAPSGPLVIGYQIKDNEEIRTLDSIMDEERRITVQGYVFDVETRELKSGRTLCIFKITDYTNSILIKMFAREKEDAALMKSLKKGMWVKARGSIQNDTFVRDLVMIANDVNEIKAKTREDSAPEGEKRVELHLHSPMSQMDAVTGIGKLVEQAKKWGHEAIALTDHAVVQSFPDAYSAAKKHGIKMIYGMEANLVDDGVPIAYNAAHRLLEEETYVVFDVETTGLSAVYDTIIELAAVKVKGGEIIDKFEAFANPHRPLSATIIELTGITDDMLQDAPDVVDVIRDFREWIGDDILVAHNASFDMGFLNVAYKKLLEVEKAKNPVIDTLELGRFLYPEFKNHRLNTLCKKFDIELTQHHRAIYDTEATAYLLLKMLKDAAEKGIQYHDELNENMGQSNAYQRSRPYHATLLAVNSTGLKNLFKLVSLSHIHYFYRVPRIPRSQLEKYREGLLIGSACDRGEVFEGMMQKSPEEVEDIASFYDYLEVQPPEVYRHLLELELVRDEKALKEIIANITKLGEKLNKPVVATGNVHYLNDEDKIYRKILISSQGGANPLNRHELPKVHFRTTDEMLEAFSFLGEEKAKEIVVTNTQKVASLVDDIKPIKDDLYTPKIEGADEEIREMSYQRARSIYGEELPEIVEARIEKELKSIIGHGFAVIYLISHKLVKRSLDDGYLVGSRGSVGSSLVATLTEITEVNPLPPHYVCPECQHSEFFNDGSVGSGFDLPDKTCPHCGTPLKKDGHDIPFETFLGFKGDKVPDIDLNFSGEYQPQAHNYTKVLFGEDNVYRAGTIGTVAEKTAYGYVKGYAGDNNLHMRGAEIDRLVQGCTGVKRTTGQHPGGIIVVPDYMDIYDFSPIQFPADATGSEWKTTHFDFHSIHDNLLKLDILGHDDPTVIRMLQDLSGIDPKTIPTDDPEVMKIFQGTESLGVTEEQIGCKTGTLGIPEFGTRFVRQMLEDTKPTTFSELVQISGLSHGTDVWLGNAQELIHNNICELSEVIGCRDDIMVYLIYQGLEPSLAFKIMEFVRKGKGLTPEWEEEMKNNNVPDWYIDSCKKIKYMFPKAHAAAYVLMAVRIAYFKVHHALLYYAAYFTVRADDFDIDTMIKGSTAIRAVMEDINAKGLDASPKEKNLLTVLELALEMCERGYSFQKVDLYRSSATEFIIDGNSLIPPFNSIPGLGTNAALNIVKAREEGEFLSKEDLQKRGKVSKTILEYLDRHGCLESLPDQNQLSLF
Ubiquitin carboxyl-terminal hydrolase 2 (Homo sapiens), sequence (O75604 whole entry, looked up): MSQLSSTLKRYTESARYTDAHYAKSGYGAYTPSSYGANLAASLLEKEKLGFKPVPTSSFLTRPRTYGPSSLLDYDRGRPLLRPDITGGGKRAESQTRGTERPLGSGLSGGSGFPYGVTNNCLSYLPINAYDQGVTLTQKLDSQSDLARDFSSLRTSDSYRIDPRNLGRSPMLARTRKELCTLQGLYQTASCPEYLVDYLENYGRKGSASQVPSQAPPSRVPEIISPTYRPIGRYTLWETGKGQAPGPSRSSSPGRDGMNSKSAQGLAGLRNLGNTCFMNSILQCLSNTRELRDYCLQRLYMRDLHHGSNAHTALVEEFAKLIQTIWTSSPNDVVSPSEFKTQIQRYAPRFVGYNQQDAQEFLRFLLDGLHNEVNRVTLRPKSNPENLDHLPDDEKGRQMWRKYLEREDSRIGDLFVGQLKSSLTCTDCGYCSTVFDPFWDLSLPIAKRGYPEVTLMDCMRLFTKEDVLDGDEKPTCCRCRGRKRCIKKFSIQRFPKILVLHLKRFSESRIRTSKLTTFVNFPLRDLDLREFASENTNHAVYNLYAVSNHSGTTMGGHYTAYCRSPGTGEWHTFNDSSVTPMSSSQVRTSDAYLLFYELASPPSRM

In the case of `CN1CCc2ccccc2Cc2[nH]c3ccccc3c2CC1`, the call in [1], in assay [2] and in assay [4] was inactive. Further, the Potency entry in assay [3], in assay [5], in [6], in assay [7] and in [8] was “inactive” throughout.
With `N.N.N.N.N.N.N.N.N.N.N.N.N.N.O.O.[Ru+4].[Ru+5].[Ru+5]`, the Potency is 14.7 µM (active) in assay [9], 16.8 µM (active) in assay [10], 44.7 µM (active) in assay [11] and 12 µM (active) in assay [13]. For the same compound, the outcome in assay [4] and in assay [12] was inactive. Moreover, the Potency result in assay [5], in assay [6], in assay [7] and in [8] was “inactive” throughout.
Take `C[C@]12C=CC(=O)C=C1CC[C@@H]1C2=CC[C@]2(C)[C@@H](C(=O)CN3CCN(c4cc(N5CCCC5)nc(N5CCCC5)n4)CC3)CC[C@@H]12`: the Potency result in assay [14], in [13], in assay [5], in [6], in assay [7] and in assay [8] was “inactive” in each case. Moreover, in assay [4], the compound was called inactive.
For `COC(=O)C1=CO[C@@H](O)[C@@H]2C(CO)=CC[C@H]12`, the result in [4] was inactive. Also, the Potency result in assay [5], in assay [6], in [7] and in assay [8] was “inactive” in each case.
For `NCC(O)C1CCCCCCC1` (stereo not given), the compound was called inactive in assay [4]. Moreover, the Potency entry in assay [5], in assay [6], in assay [7] and in assay [8] was “inactive” each time.
In the case of `OC[C@H]1O[C@@H](n2cnc3c(NC4CCCCC4)ncnc32)[C@H](O)[C@@H]1O`, the outcome in assay [4] was inactive. Also, the Potency entry in [5], in assay [6], in [7] and in [8] was “inactive” throughout.
With `Nc1nc(Cl)nc2c1ncn2[C@@H]1O[C@H](CO)[C@@H](O)[C@H]1O`, in assay [4], the compound was called inactive. The Potency result in [5], in [6], in assay [7] and in [8] was “inactive” in each case.
As to `Cc1nc2sccn2c(=O)c1CCN1CCC(=C(c2ccccc2)c2ccc(F)cc2)CC1`, in [4], the compound was called inactive. For the same compound, the Potency result in [5], in assay [6], in assay [7] and in [8] was “inactive” in each case.
Consider `Fc1cccc(/C=N/N=C/c2cccc(F)c2)c1`, for which the call in assay [4] was inactive. Also, the Potency result in assay [5], in assay [6], in [7] and in assay [8] was “inactive” in each case.
Turning to `CC(O)C(O)[C@H]1CNc2nc(N)[nH]c(=O)c2N1` (stereo not given in full), the compound was called inactive in [4]. Besides, the Potency entry in assay [5], in [6], in [7] and in [8] was “inactive” each time.
Regarding `N[C@@H](Cn1ccc(=O)c(O)c1)C(=O)O`, in assay [4], the call was inactive. The Potency entry in [5], in assay [6], in [7] and in [8] was “inactive” in each case.
On to `COc1cc2nc(N3CCN(C(=O)OCc4ccccc4)C(C(=O)NC(C)(C)C)C3)nc(N)c2cc1OC` (stereo not given), for which, in assay [4], the result was inactive. The Potency result in assay [5], in assay [6], in assay [7] and in assay [8] was “inactive” each time.
In the case of `CNC(=O)[C@H]1O[C@@H](n2cnc3c(NCc4cccc(I)c4)ncnc32)[C@H](O)[C@@H]1O`, the outcome in [4] was inactive. In addition, the Potency result in [5], in assay [6], in assay [7] and in assay [8] was “inactive” each time.
In the case of `O=C(c1ccc2c(c1)OCCO2)N1CCCCC1`, the compound was called inactive in assay [4]. For the same compound, the Potency entry in [5], in [6], in [7] and in [8] was “inactive” throughout.
As to `CCCCCCCCCCC(C)(C)C(=O)Nc1c(OC)cc(OC)cc1OC`, the call in assay [4] was inactive. The Potency result in [5], in [6], in [7] and in [8] was “inactive” throughout.
Take `CC(C)(C)[C@]1(O)CCN2C[C@H]3c4ccccc4CCc4cccc(c43)[C@@H]2C1`: the outcome in assay [4] was inactive. Also, the Potency result in assay [5], in assay [6], in [7] and in assay [8] was “inactive” throughout.
